This note sets out measurements from PubChem BioAssay (EPA / NIEHS).

Inconclusive results are not listed. Activity calls are given as the source filed them. How the source made its calls: active means hit-call score of the fitted dose curve at least 0.9, where 1 is the maximum; inconclusive means response in the unintended direction; inactive means score below 0.9.

Assay [1] can be described thus: TOX21_p53_BLA_p2_viability: Viability Assessment in the Tox21 HCT-116 p53 Agonism Beta-lactamase Assay, Phase 2 (AID 2283591).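 Further: compound exposure lasted 16 h at 37 °C; actives lower the ATP signal meaning cytotoxicity.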 The procedure, abridged:
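HCT116 p53-bla cells, 4000/well, dosed after 5 h plating (217-fold dilution of DMSO stocks) and incubated 16 h at 37C. Viability taken as cellular ATP by CellTiter-Glo luminescence after 30 min RT; signal loss marks cytotoxicity.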

Assay [2] is described as follows: TOX21_p53_BLA_p3_viability: Viability Assessment in the Tox21 HCT-116 p53 Agonism Beta-lactamase Assay, Phase 3 (AID 2283593).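 Further: cells exposed to compound for 16 h before reading.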 The procedure, abridged:
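HCT116 cells, 4000/well, dosed 5 h after plating by pin transfer (217-fold dilution from DMSO stock) and incubated 16 h at 37C, 5% CO2. Viability read as ATP luminescence with CellTiter-Glo after 30 min at room temperature.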

Assay [3] deals with Cellular tumor antigen p53 (Homo sapiens) (UniProt P04637). In words: TOX21_p53_BLA_p5_ratio: Tox21 HCT-116 p53 Agonism Beta-lactamase Assay, Ratio, Phase 5 (AID 2283599). The procedure, abridged:
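HCT-116 p53-bla cells (4000/well) plated 5 h, dosed with compound (217-fold DMSO dilution) for 16 h at 37 C; CCF4-AM substrate 2 h at room temperature. Activity is the 460/530 nm emission ratio (405 nm excitation), fitted in gain-of-signal direction versus DMSO.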

The nature of assay [4]: TOX21_p53_BLA_p5_viability: Viability Assessment in the Tox21 HCT-116 p53 Agonism Beta-lactamase Assay, Phase 5 (AID 2283600). Summed up: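 Luciferase-coupled ATP quantitation of cells treated for 16 h (37C, 5% CO2) with test chemicals delivered in DMSO via a 217-fold dilution; 4000 cells/well; reagent incubated 30 min at room temperature before luminescence reading.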
For assay [5], the target named is Cellular tumor antigen p53 (Homo sapiens) (UniProt P04637). The assay can be described thus: TOX21_p53_BLA_p4_ratio: Tox21 HCT-116 p53 Agonism Beta-lactamase Assay, Ratio, Phase 4 (AID 2283601). The procedure, abridged:
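HCT-116 p53 beta-lactamase reporter cells (4000/well) preincubated 5 h, then compound (217-fold dilution of DMSO stock) for 16 h at 37C. CCF4-AM substrate added 2 h at room temperature; 460/530 nm emission ratio fitted upward versus DMSO.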

A short description of assay [6]: TOX21_p53_BLA_p4_viability: Viability Assessment in the Tox21 HCT-116 p53 Agonism Beta-lactamase Assay, Phase 4 (AID 2283597).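 Further: hits lower the luminescence signal meaning cytotoxicity.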 The procedure, abridged: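 Cytotoxicity was inferred from loss of CellTiter-Glo luminescence. HCT116 cells had been dosed with compounds after 5 h plating, incubated 16 h at 37C and 5% CO2, and exposed to the CCF4-AM substrate for 2 h.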

Assay [7] addresses PGR (gene 5241) (UniProt P06401). The assay can be described thus: TOX21_PR_BLA_Followup_Antagonist_ratio: Tox21 HEK293 Progesterone Receptor (PR) Antagonism Beta-lactamase Follow-Up Assay, Ratio (AID 2283934).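 Further: PR-UAS-bla HEK293T cells stimulated with 1 nM R5020 agonist for 16 hr.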 Summed up: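 Cells are plated, rested 6 hr, then dosed with test compound in DMSO and challenged with 1 nM promegestone. After 16 hr incubation, substrate loading for 2 h at room temperature precedes fluorescence reading; viability is measured in the same wells.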

Assay [8] can be described thus: TOX21_PR_BLA_Followup_Agonist_viability: Viability Assessment in the Tox21 HEK293 Progesterone Receptor (PR) Agonism Beta-lactamase Follow-Up Assay (AID 2283935).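 Further: signal loss means lower viability so actives are cytotoxic.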 The procedure, abridged: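 Cells were plated in medium with 2% charcoal-stripped FBS and rested 6 hr. Compounds in DMSO were then added for 16 hr at 37C, followed by the FRET substrate step and CellTiter-Glo luminescence after 30 min.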

Assay [9] is described as follows: TOX21_PR_BLA_Followup_Antagonist_viability: Viability Assessment in the Tox21 HEK293 Progesterone Receptor (PR) Antagonism Beta-lactamase Follow-Up Assay (AID 2283936).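 Further: cells exposed to compound with R5020 agonist for 16 h; hits lower the luminescence signal meaning cytotoxicity.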 The procedure, abridged: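 PR-UAS-bla HEK293T cells in medium with 2% charcoal-stripped FBS were treated with compounds plus R5020 for 16 hr at 37C. After the beta-lactamase read, CellTiter-Glo was added to the same wells and luminescence read after 30 min at room temperature.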

Assay [10] concerns the target PGR (gene 5241) (UniProt P06401). In words: TOX21_PR_LUC_Followup_Antagonist: Tox21 HEK293 Progesterone Receptor (PR) Antagonism Luciferase Follow-Up Assay (AID 2283938).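 Further: curve fitted upward as signal gain over DMSO baseline despite antagonist label.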 Summed up: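 HEK293-PR-A-luc cells were precultured 5 days in medium with 10% charcoal-stripped FBS, seeded 3,000/well, then exposed to compounds in DMSO for 16 h at 37C. Luciferase was read by ONE-Glo luminescence after 30 min at room temperature.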

Assay [11] is described as follows: TOX21_PR_LUC_Followup_Agonist_viability: Viability Assessment in the Tox21 HEK293 Progesterone Receptor (PR) Agonism Luciferase Follow-Up Assay (AID 2283941).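 Further: loss of signal means cytotoxicity so actives lower viability.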 Summed up:
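Multiplexed viability endpoint of the PR agonist luciferase follow-up: HEK293-PR-A-luc cells treated 16 h at 37C, with viability scored as decrease in CellTiter-Glo ATP signal.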

Cellular tumor antigen p53 (Homo sapiens), sequence (P04637 whole entry, looked up): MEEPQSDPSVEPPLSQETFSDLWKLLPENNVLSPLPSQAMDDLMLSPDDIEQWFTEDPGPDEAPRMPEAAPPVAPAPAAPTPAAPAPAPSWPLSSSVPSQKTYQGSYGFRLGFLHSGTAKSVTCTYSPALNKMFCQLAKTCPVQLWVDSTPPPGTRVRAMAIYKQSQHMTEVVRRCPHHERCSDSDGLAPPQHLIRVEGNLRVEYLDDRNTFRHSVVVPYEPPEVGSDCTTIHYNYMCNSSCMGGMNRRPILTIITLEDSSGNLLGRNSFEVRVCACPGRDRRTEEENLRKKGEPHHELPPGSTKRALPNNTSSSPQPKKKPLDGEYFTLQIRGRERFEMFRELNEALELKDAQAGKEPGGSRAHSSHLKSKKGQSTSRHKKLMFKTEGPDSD
PGR (gene 5241), sequence (P06401 whole entry, looked up): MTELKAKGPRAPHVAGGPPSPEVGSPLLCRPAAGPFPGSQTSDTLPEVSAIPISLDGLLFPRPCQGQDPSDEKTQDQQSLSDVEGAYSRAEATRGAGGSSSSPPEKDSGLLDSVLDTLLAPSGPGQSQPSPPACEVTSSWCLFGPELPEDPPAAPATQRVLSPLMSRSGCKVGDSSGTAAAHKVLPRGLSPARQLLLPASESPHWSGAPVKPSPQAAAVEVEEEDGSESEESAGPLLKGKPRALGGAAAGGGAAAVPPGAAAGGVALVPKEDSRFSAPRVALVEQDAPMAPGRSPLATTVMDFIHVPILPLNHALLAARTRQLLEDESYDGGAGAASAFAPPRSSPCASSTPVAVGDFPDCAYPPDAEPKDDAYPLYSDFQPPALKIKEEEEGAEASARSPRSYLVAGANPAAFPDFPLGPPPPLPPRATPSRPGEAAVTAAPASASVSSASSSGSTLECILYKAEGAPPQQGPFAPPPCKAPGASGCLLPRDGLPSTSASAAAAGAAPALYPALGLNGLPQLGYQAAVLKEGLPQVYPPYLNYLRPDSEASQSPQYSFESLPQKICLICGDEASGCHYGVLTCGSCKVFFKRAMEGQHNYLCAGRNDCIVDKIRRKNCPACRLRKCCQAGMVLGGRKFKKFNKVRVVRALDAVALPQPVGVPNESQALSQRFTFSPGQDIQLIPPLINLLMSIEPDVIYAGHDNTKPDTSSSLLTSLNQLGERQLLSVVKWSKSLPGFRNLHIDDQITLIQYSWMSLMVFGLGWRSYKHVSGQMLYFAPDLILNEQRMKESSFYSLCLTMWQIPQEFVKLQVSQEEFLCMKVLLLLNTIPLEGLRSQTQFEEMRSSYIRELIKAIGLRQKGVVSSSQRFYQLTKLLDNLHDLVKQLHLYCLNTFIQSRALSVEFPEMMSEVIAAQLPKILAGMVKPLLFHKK

Regarding `CC(=O)c1ccc(OCC(=O)N2CCCCC2)cc1`, the call in [1], in assay [2], in assay [3], in assay [4] and in assay [5] was inactive.
For the compound `CC(C)OC(C)C`, the compound was classed as inactive in [1], in assay [2], in assay [3], in [4] and in assay [5].
As to `CC(C)C(O)(c1ccc(OC(F)(F)F)cc1)c1cncnc1` (centres undefined), the call in [1], in assay [2], in [6], in [4] and in [5] was inactive.
As to `O=S(=O)(Oc1ccc(Cl)cc1)c1ccccc1`, the call in assay [1], in assay [2], in assay [3], in assay [4], in assay [8] and in assay [9] was inactive. In addition, the compound was called inactive (in the assay with PGR (gene 5241) [10]; in assay [11]). For the same compound, the AC50 – broadly, the midpoint of the concentration-response curve, whichever way the signal moves – with PGR (gene 5241) [7] is 59.9 µM (active).
With `CCOC(=O)COc1ccc2c(C)c(CCN(CC)CC)c(=O)oc2c1Cl`, the compound was called inactive in [1], in assay [2], in assay [3], in [4] and in assay [5].
`O=c1[nH][nH]c(=O)c2cc([N+](=O)[O-])ccc12`: the outcome in [1], in assay [2], in [6] and in assay [4] was inactive.
On to `NC(=O)C1c2ccccc2CCc2ccccc21`, for which the outcome in assay [1], in assay [2] and in [3] was inactive.
In the case of `O=C(O)c1cccc(/C=C2/C[C@@H]3[C@@H](/C=C/[C@@H](O)C4CCCCC4)[C@H](O)C[C@@H]3O2)c1`, the compound was called inactive in assay [1], in assay [2], in [3], in [4] and in assay [5].
For `O=C(O)CCC(=O)Nc1ccc(S(=O)(=O)Nc2nccs2)cc1`, the result in [1], in assay [2], in [3], in assay [4] and in assay [5] was inactive.
Regarding `Oc1ccc2c(c1)OCO2`, the call in [1], in assay [2], in assay [6], in assay [4] and in assay [5] was inactive.
On to `CCN(CC)C(=O)c1cccnc1`, for which the compound was called inactive in assay [1], in assay [2], in assay [6], in [4] and in [5].
On to `Cc1ccc(/C(=C\CN2CCCC2)c2cccc(/C=C/C(=O)O)n2)cc1`, for which the compound was classed as inactive in assay [1], in assay [2], in [6] and in [5].
On to `CCOCCOCCOC(C)=O`, for which the compound was called inactive in [1], in assay [2], in [3], in assay [4] and in [5].
As to `CC(C)Nc1cccnc1N1CCN(C(=O)c2cc3cc(NS(C)(=O)=O)ccc3[nH]2)CC1`, the result in [1], in [2], in assay [6], in [4] and in [5] was inactive.
For `O=c1[nH]c2ccccc2n1CCCN1CCN(C(c2ccccc2)c2ccccc2)CC1`, the compound was classed as inactive in [1], in [2] and in assay [4]. Besides, in [6], the AC50 is 31.3 µM (active).
`Cc1ccc(N(CCO)CCO)cc1`: the outcome in assay [1], in assay [2], in [3], in assay [4] and in assay [5] was inactive.
